# Sampled rows, rich in hits. Any-hit rate of the full collection: about 17%.
# HT1080 IDH1KD tx: kills HT-1080 cells with IDH1 knockdown | HT-1080 IDH1 knockdown viability, ATP luminescence, 48 h | Potency, µM (titrated, usually from 46.1 µM), inactives show top-dose activity, negative = toxicity, usual class: cytotoxic | 2% of 360,000 active | AID 686971;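 note: 0% = DMSO wells and -100% = cell-free medium wells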
#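 Viability of IDH1-knockdown HT-1080 fibrosarcoma cells was assessed by CellTiter-Glo after 48 h at 37 °C with titrated compound; concentration-effect curves were classified by fit quality and response size.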
# DT40 TDP1 no CPT: qHTS for Inhibitors of human tyrosyl-DNA phosphodiesterase 1 (TDP1): qHTS in cells in absence of CPT; Potency, µM (series often up to 46.2 µM), without a hit: at the highest dose activity change, negative = growth inhibition, actives largely listed as inhibitors; 15% of 420,000 active; AID 686978, 2013; DT40 Tdp1-/- hTDP1 cells, no CPT, ATP luminescence, 48 h; note: % is set by controls: 0 for no effect and ±100 for the full control effect; nearly all actives have a fitted effect of over 55% in size
#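 Luminescent ATP content (CellTiter-Glo) served as the growth readout. Knockout chicken DT40 cells expressing human TDP1 were exposed to compounds without camptothecin for a minimum 48 hr at 37 °C.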
# TGFb inhibitor: blocks TGF-b signaling; AID 588855; 1.2% of 410,000 active; Potency, µM (top dose mostly 46.1 µM), inactives show top-dose activity, negative = inhibition, hits mostly inhibitors; HepG2 CAGA-GFP TGF-b/SMAD3 reporter, GFP fluorescence, 18 h; TGF-beta stimulated, 500 pg/mL final; note: % is set by controls: 0 for no effect and ±100 for the full control effect; nearly all actives have a fitted effect of over 65% in size
#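 Per well, imaged GFP fluorescence of HEPG2 CAGA-GFP cells gives the signal; cells get compound, then TGF-beta (500 pg/mL final), 18 h at 37 degrees C; %Activity versus -TGF-beta and +DMSO controls.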
# TDP1 cell CPT: growth inhibition of DT40 Tdp1-/-;hTDP1 cells with camptothecin (screen for TDP1 inhibitors); chicken DT40 Tdp1-/-;hTDP1 cells + 20 nM CPT, ATP luminescence, 48 h; Potency, µM (highest dose often 46.2 µM), for the others: top-dose activity change, negative = growth inhibition, most hits filed as inhibitors; 12% of 420,000 active; AID 686979; note: % is set by controls: 0 for no effect and ±100 for the full control effect; nearly all actives have a fitted effect of over 55% in size
#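 Chicken DT40 Tdp1-/- cells complemented with human TDP1, 400 cells/well, exposed to compounds plus 20 nM camptothecin for at least 48 h at 37 C; viability read as ATP content by CellTiter-Glo luminescence.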
# HT1080-NT tox: kills 2HG-producing HT-1080-NT fibrosarcoma cells | 1.6% of 360,000 active | Potency, µM (highest dose often 46.1 µM), for inactives: at the highest dose activity, negative = less viability, actives largely listed as cytotoxic | HT-1080-NT fibrosarcoma viability, CellTiter-Glo ATP luminescence, 48 h;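 note: NT is the 2HG producing partner of a matched IDH1 knockdown line; 0% = DMSO-treated cells and -100% = media-only wells without cells; nearly all actives have a fitted effect of over 55% in size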
#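 Compounds were tested in concentration-response format on HT-1080-NT cells for 48 hours at 37 degrees C. Cell viability came from CellTiter-Glo luminescence; curves were classified by r2, response magnitude and activity.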
# HepG2 viability: kills HepG2 cells in TGF-b inhibitor counter-screen; HepG2 CAGA-GFP viability, ATP luminescence, 18 h; Potency, µM (doses to about 46.1 µM), inactives show top-dose activity change, negative = cytotoxicity, hits mostly cytotoxic; 0.76% of 410,000 active; AID 588856
#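 CellTiter-Glo luminescence gave cytotoxicity after 18 hours at 37 degrees C. The cells were HepG2 CAGA-GFP in 1% FBS DMEM, stimulated with 500 pg/mL TGF-beta after compound addition. %Activity was normalised to no-cell wells (complete cell-killing) and DMSO (no toxicity), and curves were fitted and classified.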
# The depositor's hits bear a star; ? = inconclusive; nt = no result given. Calls come from the whole dose curve; as a rule, active = well fitted curve in the direction sought with a large enough effect; inconclusive = small, poorly fitted or top-dose-only effect, or another doubt; inactive = no such curve, though single readings can be large; an effect the other way counts as inactive or inconclusive. Potency is the fitted concentration of half-maximal effect.
SMILES,HT1080 IDH1KD tx,DT40 TDP1 no CPT,TGFb inhibitor,TDP1 cell CPT,HT1080-NT tox,HepG2 viability
O=C(Nc1ccc2c(c1)OCO2)O[C@@H]1C[C@H]2CCCC(=O)N3CC[C@@H](C1)[C@@H]23,14%,-24%,-13%,-19%,12%,-30%
Cc1ccc(Cl)cc1NC(=O)C1CCN(C(=O)c2cnn(-c3ccccc3)c2-n2cccc2)CC1,nt,21µM*,?,-30%,nt,-35%
CCOC(=O)c1c(C)n(C)c2ccc(OCC(O)Cn3nc(C)cc3C)cc12 (stereo not drawn),-13%,?,0%,?,-2%,-46%
CCc1ccc(NS(=O)(=O)c2ccc(-c3cc(C)no3)cc2)cc1,nt,13µM*,?,13µM*,nt,11µM*
COc1ccc(CCN(C)c2ccc(C(N)=O)cc2[N+](=O)[O-])cc1OC,-8%,-15%,-9%,29µM*,0%,-17%
Oc1c(Cl)cc(Cl)cc1C=Nc1cc(C(F)(F)F)ccc1N1CCc2ccccc2C1,-29%,?,?,?,-21%,-45%
C[n+]1c(-c2ccccc2)cc2c(=Cc3ccc([N+](=O)[O-])cc3)c3ccccc3n21,?,4.1µM*,?,1.8µM*,?,-27%
OC(c1ccc(Cl)c(Cl)c1)c1ncc(-c2ccccc2F)[nH]1 (stereo not drawn),-30%,?,-14%,?,-24%,-63%
COc1ccc(CN2CCOc3ccc(CN4CCC(Oc5cccnc5)CC4)cc3C2)c(F)c1,nt,21µM*,nt,?,nt,nt
Cc1ccc(C(=O)OCC(=O)NNC(=O)c2cccs2)c(O)c1,6%,-1%,10%,0%,4%,3%
O=C(Nc1ccc(Cl)cc1)c1ccc(-n2cncn2)c([N+](=O)[O-])c1,0%,16µM*,-16%,?,22%,-4%
Fc1ccc(/C=N/NC(=S)Nc2ccc(Cl)cc2)cc1F,10%,23µM*,8%,?,12%,9%
O=C(CCn1c(=O)c2ccccc2n(Cc2cccc(F)c2)c1=O)NCc1ccc2c(c1)OCO2,nt,-27%,0%,-24%,nt,4%
COc1cccc(CNS(=O)(=O)c2ccc(N3CCCCS3(=O)=O)cc2)c1,nt,16µM*,?,23µM*,nt,-21%
CNc1cccc(-c2ccc(N3CCN(C)CC3)nc2)n1,1%,-4%,-1%,-6%,11%,-1%
Fc1ccc(CNc2ncnc3c2cnn3-c2ccccc2)cc1,-29%,?,-11%,?,?,-11%
Fc1ccc(-c2noc3ncnc(NC4CCCCC4)c23)cc1,nt,?,27%,?,nt,-9%
CC1CCc2c(sc3nnn(CC(=O)Nc4ccccc4Cl)c(=O)c23)C1 (stereo not drawn),nt,16µM*,-6%,?,nt,-7%
CS(=O)(=O)N1CCN(c2ccc(C(=O)NC34CC5CC(CC(C5)C3)C4)cc2[N+](=O)[O-])CC1,10%,9.2µM*,-13%,15µM*,2%,-30%
COC(=O)CN1CC(=O)c2ccccc2S1(=O)=O,nt,nt,3%,nt,nt,8%
COc1ccc(-n2c(CCC(=O)O)ccc2-c2ccc(F)cc2)c(OC)c1,5%,-1%,0%,2%,1%,4%
Fc1ccc(N=c2ssnc2Cl)c(F)c1,?,9.2µM*,-30%,7.3µM*,?,-26%
CSc1ccccc1OCc1cc(C(=O)NC(C)Cc2cccc(C)n2)no1 (stereo not drawn),-8%,13µM*,0%,16µM*,-3%,-15%
O=C(Nc1ccc(Br)cn1)c1ccc(Br)s1,?,26µM*,21%,?,-15%,0%
